The structures appear in SMILES notation. “And” between values parts separate entries of the source, which are not always exact repeats. Equal values may be shown once. Inconclusive results are not listed. The source made the active and inactive calls. The call rests on the fitted dose curve; in most records, active means well fitted activation curve with a large enough effect; inconclusive means small, poorly fitted or top-dose-only effect; inactive means no such curve, though single readings can be large or run the other way.

Pyruvate kinase PKM (Homo sapiens), sequence (P14618 whole entry, looked up, canonical isoform): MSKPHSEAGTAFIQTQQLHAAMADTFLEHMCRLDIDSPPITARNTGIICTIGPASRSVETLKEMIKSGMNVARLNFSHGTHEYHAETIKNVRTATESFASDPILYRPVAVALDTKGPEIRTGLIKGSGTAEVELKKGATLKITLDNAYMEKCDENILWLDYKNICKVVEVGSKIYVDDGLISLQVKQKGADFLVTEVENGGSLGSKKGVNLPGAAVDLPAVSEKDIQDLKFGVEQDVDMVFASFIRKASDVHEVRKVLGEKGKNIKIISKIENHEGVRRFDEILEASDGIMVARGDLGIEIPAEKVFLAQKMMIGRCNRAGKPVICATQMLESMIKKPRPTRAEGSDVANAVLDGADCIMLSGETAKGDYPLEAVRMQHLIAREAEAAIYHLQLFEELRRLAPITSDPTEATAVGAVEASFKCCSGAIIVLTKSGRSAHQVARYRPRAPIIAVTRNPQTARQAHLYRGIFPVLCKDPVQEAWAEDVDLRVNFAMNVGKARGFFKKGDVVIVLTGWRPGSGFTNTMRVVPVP

In this assay the target is Pyruvate kinase PKM (Homo sapiens) (UniProt P14618). The experiment in a line: Confirmation Concentration-Response Assay for Activators of Human Muscle isoform 2 Pyruvate Kinase. To be noted: purified hPK-M2, Kinase-Glo ATP luminescence, 1 h; series mostly up to 57.5 µM. The source says:
NIH Chemical Genomics Center [NCGC] Matthew G. Vander Heiden, M.D., Ph.D. [Harvard Medical School, 77 Avenue Louis Pasteur, Boston, MA 02115] MLPCN Grant: 1 R03 MH085679-01 NCGC Assay Overview: Human pyruvate kinase muscle 2 (hPK-M2) enzyme was supplied as a highly purified (>95% pure) preparation from Harvard Medical School and assayed for its ability to generate ATP from ADP using phosphoenolpyruvate (PEP) as a substrate. ATP generation was detected in a coupled reaction by luciferase-mediated luminescence, an ATP-dependent process. Pyruvate kinase substrates, PEP and ADP, were present in the assay at Km and approximately 10-fold below Km respectively. The enzyme was assayed at an intermediate level of activity to screen for both inhibitors and activators.
NCGC Assay Protocol Summary: Three uL of substrate mix (at r.t.) in assay buffer (50 mM Imidazole pH7.2, 50 mM KCl, 7 mM MgCl2, 0.01% Tween 20, 0.05% BSA) was dispensed into white solid bottom 1,536 well microtiter plates so that the final concentrations of substrates in the assay were 0.1 mM ADP and 0.5 mM PEP. 23 nL of compound were delivered by a pin tool and 1 uL of enzyme mix (final concentration of 0.1 nM) in assay buffer (4 degree Celsius) was added. Plates were incubated at room temperature for 1 hour. Two uL of detection mix (Kinase-Glo, Promega; at 4 degree Celsius protected from light) was added and luminescence read by a ViewLux (Perkin Elmer) at 1 second exposure/plate. Data were normalized to the uninhibited (column 3) and AC100 inhibition (no enzyme in column 2). To monitor activation, the first column contained a titration of the activator, NCGC00031955-03 (16-point 1:2 dilutions in duplicate starting at 57 uM) and the first 16 rows of column 4 contained 57 uM of NCGC00031955-03.
Take `CCc1cc2c(s1)c1cnn(Cc3ccccc3F)c(=O)c1n2C`: the Potency is 63.5 nM (active). In the case of `Cc1cc2c(s1)c1cnn(Cc3ccc(F)c(F)c3F)c(=O)c1n2C` it was 713 nM (active). For `Cn1ccc2cc(S(=O)(=O)N3CCN(S(=O)(=O)c4c(F)cccc4F)CC3)ccc21`, the Potency is 318 nM (active). Regarding `Cc1nc2ccc(S(=O)(=O)N3CCN(S(=O)(=O)c4c(F)cccc4F)CC3)cc2s1`, the Potency was 63.5 nM (active). `CCCc1noc(-c2ccc(-c3ccccc3)cc2)n1`: the Potency result was “inactive”. As to `O=S(=O)(c1ccc2c(c1)OCCO2)C1CCN(S(=O)(=O)c2c(F)cccc2F)CC1`, the Potency is 713 nM (active). On to `CSc1cc2c(s1)c1cnn(Cc3ccccc3F)c(=O)c1n2C`, for which the Potency is 14.2 nM (active).

As to `Cc1cc2c(s1)c1cnn(Cc3c(F)cccc3Cl)c(=O)c1n2C`, the Potency is 40.1 nM (active). Then `O=S(=O)(c1ccc2c(c1)OCCO2)N1CCN(S(=O)(=O)c2c(F)cccc2F)CC1`, with 35.7 nM (active); and `O=S(=O)(c1ccc2c(c1)OCCO2)N1CCN(S(=O)(=O)c2cccc[n+]2[O-])CC1`, with 8970 nM (active); and `O=S(=O)(c1ccc(Cl)cc1)N1CCN(S(=O)(=O)c2ccc3c(c2)OCCO3)CC1`, with 56.6 nM (active). Then `COC(=O)CSC1=NS(=O)(=O)c2ccccc21`, with “inactive”. As to `O=S(=O)(NCCCCNS(=O)(=O)c1c(F)cccc1F)c1ccc2c(c1)OCCO2`, the Potency is 5050 nM (active).

Take `Cc1cc2c(s1)c1cnn(Cc3cc(C(F)(F)F)cc(Cl)c3F)c(=O)c1n2C`: the Potency is 20.1 nM (active). As to `O=S(=O)(NCCCCCNS(=O)(=O)c1c(F)cccc1F)c1ccc2c(c1)OCCO2`, the Potency is 2010 nM (active). In the case of `O=S(=O)(c1ccc2c(c1)OCCO2)N1CCN(S(=O)(=O)c2cc(F)c(F)cc2F)CC1` it was 71.3 nM (active); in that of `COc1cccc(S(=O)(=O)N2CCN(S(=O)(=O)c3ccc4c(c3)OCCO4)CC2)c1`, 63.5 nM (active); in that of `O=S(=O)(c1c(F)cccc1F)C1CCN(S(=O)(=O)c2ccc3c(c2)OCCO3)CC1`, 201 nM (active).

With `Cc1cc2c(s1)c1c(C)nn(Cc3ccccc3F)c(=O)c1n2C`, the Potency is 20100 nM (active). In the case of `COc1cc2c(s1)c1cnn(Cc3ccccc3F)c(=O)c1n2C` it was 40.1 nM (active); in that of `C[C@@H]1CN(S(=O)(=O)c2ccc3c(c2)OCCO3)CCN1S(=O)(=O)c1c(F)cccc1F`, 2530 nM (active); in that of `O=S(=O)(c1ccc2c(c1)OCCO2)N1CCN(S(=O)(=O)c2ccc(F)cc2F)CC1`, 63.5 nM (active). In the case of `N#Cc1cc(-c2ccccc2)cnc1Sc1ccccc1` it was “inactive”; in that of `Nc1cccc(-c2cn3cc(C(F)(F)F)cc(Cl)c3n2)c1`, “inactive”; in that of `Cc1cc(C)nc(SCCc2ccncc2)n1`, “inactive”. Then `COc1ccc(S(=O)(=O)N2CCN(S(=O)(=O)c3ccc(OC)cc3)CC2)cc1`, with 142 nM (active). For `CC(=O)Nc1cc2c(s1)c1cnn(Cc3ccccc3F)c(=O)c1n2C`, the Potency was 17900 nM (active). In the case of `Cc1cc2c(s1)c1cnn(Cc3ccc(C(F)(F)F)cc3)c(=O)c1n2C` it was 318 nM (active). In the case of `Cc1cc2c(s1)c1cnn(Cc3ccc(C(C)C)cc3)c(=O)c1n2C` it was 63.5 nM (active); in that of `CCN1CCc2c(sc(NC(=S)NC(=O)c3ccccc3)c2C#N)C1`, “inactive”; in that of `Cn1c2cc(S(C)=O)sc2c2cnn(Cc3ccccc3F)c(=O)c21` (stereo not given), 16 nM (active).

On to `COc1ccc(S(=O)(=O)N2CCN(S(=O)(=O)c3c(F)cccc3F)CC2)cc1`, for which the Potency is 56.6 nM (active). In the case of `CC(O)c1cc2c(s1)c1cnn(Cc3ccccc3F)c(=O)c1n2C` (stereo not given) it was 113 nM (active); in that of `O=S(=O)(NC1CCC(NS(=O)(=O)c2c(F)cccc2F)CC1)c1ccc2c(c1)OCCO2` (stereo not given), 1.27 µM (active) and 22.5 µM (active); in that of `O=S(=O)(c1ccc2c(c1)OCO2)N1CCN(S(=O)(=O)c2c(F)cccc2F)CC1`, 127 nM (active). Regarding `Cc1ccc(Cn2ncc3c4sc(C)cc4n(C)c3c2=O)c(C)c1`, the Potency is 56.6 nM (active).

In the case of `O=S(=O)(NC1CCN(S(=O)(=O)c2ccc3c(c2)OCCO3)CC1)c1c(F)cccc1F`, the Potency was 2530 nM (active). Then `Cc1cc2c(s1)c1cnn(Cc3ccc(C(F)(F)F)cc3F)c(=O)c1n2C`, with 16000 nM (active); and `C[C@H]1CN(S(=O)(=O)c2ccc3c(c2)OCCO3)CCN1S(=O)(=O)c1c(F)cccc1F`, with 8970 nM (active).

As to `O=C1NC(=S)S/C1=C1\Sc2ccccc2N1CCCS(=O)(=O)O`, the Potency entry was “inactive”.

For the origin of these results see PubChem BioAssay AID1751 (National Center for Advancing Translational Sciences (NCATS), 2009).
